Our source for the Potency and outcome values is PubChem BioAssay (NCATS).

Inconclusive results are not listed. Entries that show only a call come without a potency. The source made the active and inactive calls. Calls follow the shape of the dose curve; as a rule, active = well fitted curve in the direction sought with a large enough effect; inconclusive = small, poorly fitted or top-dose-only effect, or another doubt; inactive = no such curve, though single readings can be large; an effect the other way counts as inactive or inconclusive.

Alpha-galactosidase (Coffea arabica), sequence (Q42656 whole entry, looked up): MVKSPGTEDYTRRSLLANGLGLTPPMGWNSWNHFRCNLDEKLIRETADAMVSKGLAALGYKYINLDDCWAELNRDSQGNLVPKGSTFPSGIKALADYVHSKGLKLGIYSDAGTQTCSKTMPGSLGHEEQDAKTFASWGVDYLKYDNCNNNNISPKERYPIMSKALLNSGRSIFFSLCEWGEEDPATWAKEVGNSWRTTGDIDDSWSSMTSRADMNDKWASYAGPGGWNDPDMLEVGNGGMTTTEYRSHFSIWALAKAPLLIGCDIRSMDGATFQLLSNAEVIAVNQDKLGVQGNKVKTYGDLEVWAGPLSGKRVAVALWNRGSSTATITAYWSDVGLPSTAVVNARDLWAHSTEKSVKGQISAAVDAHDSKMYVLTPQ

In one test the target is Cytochrome P450 3A4 (Homo sapiens) (UniProt P08684). Briefly: qHTS Assay for Inhibitors and Substrates of Cytochrome P450 3A4 (AID 884). Also: nearly all actives have a fitted effect of over 50% in size. Also: potency is read from the fitted curve at half-maximal effect. The note with it: recombinant CYP3A4, Luciferin-PPXE luminescence; series mostly up to 57.1 µM. Summed up: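 Luminescent readout of luciferin produced by CYP3A4 (20 nM) dealkylation of Luciferin-PPXE, 25 uM (its KM). NADPH-driven reaction ran 60 min at RT after 10 min compound preincubation; data scaled to 57 uM ketoconazole as 100% inhibition.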
Cytochrome P450 3A4 (Homo sapiens), sequence (P08684 whole entry, looked up): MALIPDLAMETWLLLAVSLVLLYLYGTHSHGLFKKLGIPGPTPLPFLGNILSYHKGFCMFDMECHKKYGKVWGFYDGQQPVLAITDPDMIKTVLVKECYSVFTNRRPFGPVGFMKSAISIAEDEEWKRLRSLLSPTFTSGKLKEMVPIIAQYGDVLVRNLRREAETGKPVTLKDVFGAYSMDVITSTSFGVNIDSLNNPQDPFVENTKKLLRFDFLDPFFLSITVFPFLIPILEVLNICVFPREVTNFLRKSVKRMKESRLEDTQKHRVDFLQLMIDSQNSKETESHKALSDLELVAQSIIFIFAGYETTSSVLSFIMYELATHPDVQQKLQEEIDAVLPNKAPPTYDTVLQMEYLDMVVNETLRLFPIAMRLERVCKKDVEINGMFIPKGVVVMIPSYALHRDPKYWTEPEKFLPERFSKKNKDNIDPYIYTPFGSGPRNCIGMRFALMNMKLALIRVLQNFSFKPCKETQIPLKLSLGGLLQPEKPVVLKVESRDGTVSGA
With `CC(=O)[C@H]1CC[C@H]2[C@@H]3CCC4=CC(=O)CC[C@]4(C)[C@H]3CC[C@]12C`, the Potency entry is “inactive”.

For the compound `Cc1ccccc1O`, the Potency entry was “inactive”.

On to `CCCOc1ccc2[nH]cc(C3=CCNCC3)c2n1`, for which the Potency is 2.51 µM (active).

Another test has as its target Alpha-galactosidase (Coffea arabica) (UniProt Q42656). The test can be described thus: Counterscreen for Glucocerebrosidase Inhibitors: qHTS Assay for Coffee Bean alpha-Galactosidase at pH 4.5 (AID 957). The conditions noted are these: purified coffee bean alpha-galactosidase, fluorogenic substrate; series mostly up to 76.9 µM. Put shortly: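 Enzyme is added first (2 nM final), then compounds titrated from 0.7 nM to 77 uM, then 80 uM 4-methylumbelliferyl alpha-D-galactopyranoside; after 20 min at room temperature a pH 10 NaOH/glycine stop precedes fluorescence reading at 365/440 nm.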
(In general: A counterscreen serves to expose hits that act by an unwanted route or on another target.)
In the case of `CC(=O)[C@H]1CC[C@H]2[C@@H]3CCC4=CC(=O)CC[C@]4(C)[C@H]3CC[C@]12C`, the call was inactive.

In the case of `O=S(=O)(c1cccc2c(Cl)cccc12)N1CCCNCC1`, the outcome was inactive.

On to `O=S(=O)(c1cccc2c(I)cccc12)N1CCCNCC1`, for which the compound was called inactive.

Consider `C[N+]1(CCCCC[N+]2(C)CCCC2)CCCC1`, for which the compound was called inactive.

As for `NC(N)=NCc1cccc(I)c1`, the outcome was inactive.

Take `CC(C)COC(=O)OCN1C(=O)CN(CCN2CC(=O)N(COC(=O)OCC(C)C)C(=O)C2)CC1=O`: the call was inactive.

`COc1ccc(/C=C/C(=O)Nc2ccccc2C(=O)O)cc1OC`: the result was inactive.

Consider `CN(C)CCCN1c2ccccc2CCc2ccccc21`, for which the compound was classed as inactive.
